PubChem BioAssay AID1159580 (chemical genetic matrix, 2015)
Among all 5,500 compounds or so, about 2,000 (36%) were called active. Inconclusive results (about 18%) are left out. Rule as the data show it: active = normalized growth mostly below about 0.91 (no sharp cut-off); inconclusive = no clear call, values can overlap the other calls; inactive = mostly above about 0.92. Some of the results follow.

Assay: chemical genetic growth profiling, strain panel (AID 1159580);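 also: tested at 20 µM; growth read once vehicle control cultures reached saturation at 30 °C; 1 = growth at the plate median or of vehicle wells; lower values mean less growth of the strain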
Conditions: S. cerevisiae deletion strains, growth OD
[1] = locus YHR030C, strain SLT2, stronger effect = lower value
[2] = locus YHR079C, strain IRE1, stronger effect = lower value
[3] = locus YJL095W, strain BCK1, stronger effect = lower value
[4] = locus YJR066W, strain TOR1, stronger effect = lower value
[5] = locus YLR113W, strain HOG1, stronger effect = lower value
[6] = locus YNL183C, strain NPR1, stronger effect = lower value
[7] = locus YOR231W, strain MKK1, stronger effect = lower value
[8] = locus YPL256C, strain CLN2, stronger effect = lower value

Measured: normalized growth

N#CSCC(=O)c1ccccc1
active: locus YAR019C, strain CDC15, stronger effect = lower value 0.0948 | locus YBL105C, strain PKC1, stronger effect = lower value 0.0869 | locus YBR135W, strain CKS1, stronger effect = lower value 0.0998 | locus YBR136W, strain MEC1, stronger effect = lower value 0.0968 | locus YBR160W, strain CDC28, stronger effect = lower value 0.101 | locus YDL017W, strain CDC7, stronger effect = lower value 0.092 | locus YDL028C, strain MPS1, stronger effect = lower value 0.108 | locus YDL101C, strain DUN1, stronger effect = lower value 0.159 | locus YDL108W, strain KIN28, stronger effect = lower value 0.107 | locus YDL214C, strain PRR2, stronger effect = lower value 0.125 | locus YDR052C, strain DBF4, stronger effect = lower value 0.273 | locus YDR477W, strain SNF1, stronger effect = lower value 0.107 | locus YER123W, strain YCK3, stronger effect = lower value 0.121 | locus YER133W, strain GLC7, stronger effect = lower value 0.12 | locus YFL009W, strain cdc4, stronger effect = lower value 0.104 | locus YFL029C, strain CAK1, stronger effect = lower value 0.0973 | locus YFR003C, strain YPI1, stronger effect = lower value 0.0991 | locus YFR019W, strain FAB1, stronger effect = lower value 0.0919 | locus YGR040W, strain KSS1, stronger effect = lower value 0.119 | locus YGR052W, strain FMP48, stronger effect = lower value 0.127 | locus YGR092W, strain DBF2, stronger effect = lower value 0.0982 | [1] 0.111 | [2] 0.107 | locus YHR082C, strain KSP1, stronger effect = lower value 0.145 | locus YHR205W, strain SCH9, stronger effect = lower value 0.00392 | locus YIL147C, strain SLN1, stronger effect = lower value 0.0993 | [3] 0.101 | locus YJL128C, strain PBS2, stronger effect = lower value 0.499 | locus YJL157C, strain FAR1, stronger effect = lower value 0.0986 | locus YJR016C, strain ILV3, stronger effect = lower value 0.0975 | locus YJR066W, strain TOR1 (second series), stronger effect = lower value 0.101 | [4] 0.122 | locus YKL048C, strain ELM1, stronger effect = lower value 0.154 | locus YKL067W, strain YNK1, stronger effect = lower value 0.119 | locus YKL101W, strain HSL1, stronger effect = lower value 0.115 | locus YKL193C, strain SDS22, stronger effect = lower value 0.105 | locus YKL203C, strain TOR2, stronger effect = lower value 0.112 | [5] 0.147 | locus YLR133W, strain CKI1, stronger effect = lower value 0.0895 | locus YLR403W, strain SFP1, stronger effect = lower value 0.0174 | locus YML070W, strain DAK1, stronger effect = lower value 0.126 | locus YMR001C, strain CDC5, stronger effect = lower value 0.0981 | locus YMR205C, strain PFK2 (second series), stronger effect = lower value 0.095 | locus YMR277W, strain FCP1, stronger effect = lower value 0.0965 | locus YNL006W, strain LST8, stronger effect = lower value 0.0939 | locus YNL020C, strain ARK1, stronger effect = lower value 0.0915 | locus YNL161W, strain CBK1, stronger effect = lower value 0.0943 | [6] 0.13 | locus YNL207W, strain RIO2, stronger effect = lower value 0.121 | locus YNL222W, strain SSU72, stronger effect = lower value 0.0984 | locus YNL307C, strain MCK1 (second series), stronger effect = lower value 0.0995 | locus YOL078W, strain AVO1, stronger effect = lower value 0.107 | locus YOL136C, strain PFK27, stronger effect = lower value 0.14 | locus YOR061W, strain CKA2, stronger effect = lower value 0.158 | locus YOR119C, strain RIO1, stronger effect = lower value 0.132 | [7] 0.118 | locus YOR329C, strain SCD5, stronger effect = lower value 0.0919 | locus YPL031C, strain PHO85, stronger effect = lower value 0.107 | locus YPL153C, strain RAD53, stronger effect = lower value 0.117 | locus YPL204W, strain HRR25, stronger effect = lower value 0.109 | locus YPL209C, strain IPL1, stronger effect = lower value 0.0967 | [8] 0.135 | locus YPR025C, strain CCL1, stronger effect = lower value 0.0952 | locus YPR106W, strain ISR1, stronger effect = lower value 0.469 | locus YPR111W, strain DBF20, stronger effect = lower value 0.505 | strain NNK1, stronger effect = lower value 0.0857 | strain TSCII, stronger effect = lower value 0.0982

O=C(OOC(=O)c1ccccc1)c1ccccc1
inactive: locus YAL021C, strain ccr4, stronger effect = lower value 0.969 | locus YAL026C, strain drs2, stronger effect = lower value 0.952 | locus YAL030W, strain snc1, stronger effect = lower value 0.976 | locus YBL061C, strain skt5, stronger effect = lower value 0.962 | locus YBR009C, strain hhf1, stronger effect = lower value 0.96 | locus YBR023C, strain chs3, stronger effect = lower value 0.977 | locus YBR171W, strain sec66, stronger effect = lower value 0.948 | locus YBR231C, strain swc5, stronger effect = lower value 0.978 | locus YBR279W, strain paf1, stronger effect = lower value 0.991 | locus YCL011C, strain gbp2, stronger effect = lower value 0.962 | locus YCL016C, strain dcc1, stronger effect = lower value 0.956 | locus YCL061C, strain MRC1, stronger effect = lower value 0.96 | locus YCL069W, strain vba3, stronger effect = lower value 0.993 | locus YCR088W, strain abp1, stronger effect = lower value 0.998 | locus YDL005C, strain med2, stronger effect = lower value 0.977 | locus YDL040C, strain nat1, stronger effect = lower value 0.992 | locus YDR001C, strain nth1, stronger effect = lower value 0.976 | locus YDR069C, strain doa4, stronger effect = lower value 0.965 | locus YDR137W, strain rgp1, stronger effect = lower value 0.959 | locus YDR159W, strain sac3, stronger effect = lower value 0.94 | locus YDR195W, strain ref2 1.01 | locus YDR297W, strain sur2, stronger effect = lower value 0.982 | locus YDR334W, strain swr1, stronger effect = lower value 0.92 | locus YDR335W, strain msn5, stronger effect = lower value 0.986 | locus YDR392W, strain spt3, stronger effect = lower value 0.933 | locus YEL003W, strain gim4, stronger effect = lower value 0.989 | locus YEL037C, strain rad23, stronger effect = lower value 0.977 | locus YEL061C, strain CIN8 (second series), stronger effect = lower value 0.985 | locus YER015W, strain faa2, stronger effect = lower value 0.959 | locus YER016W, strain bim1, stronger effect = lower value 0.993 | locus YER111C, strain swi4, stronger effect = lower value 0.972 | locus YER155C, strain BEM2 (second series), stronger effect = lower value 0.971 | locus YFR010W, strain ubp6, stronger effect = lower value 0.948 | locus YGL167C, strain pmr1, stronger effect = lower value 0.965 | locus YGL173C, strain kem1, stronger effect = lower value 0.956 | locus YGL227W, strain vid30, stronger effect = lower value 0.981 | locus YGL240W, strain doc1, stronger effect = lower value 0.989 | locus YGL253W, strain hxk2, stronger effect = lower value 0.96 | locus YHR013C, strain ard1, stronger effect = lower value 0.959 | locus YHR027C, strain rpn1, stronger effect = lower value 0.95 | locus YHR142W, strain chs7, stronger effect = lower value 0.95 | locus YJL092W, strain hpr5, stronger effect = lower value 0.97 | locus YJL095W, strain BCK1 (second series), stronger effect = lower value 0.993 | locus YJL115W, strain asf1, stronger effect = lower value 0.95 | locus YJL129C, strain trk1, stronger effect = lower value 0.991 | locus YJL154C, strain vps35, stronger effect = lower value 0.984 | locus YJL164C, strain tpk1, stronger effect = lower value 0.983 | locus YJL166W, strain qcr8, stronger effect = lower value 0.964 | locus YJL187C, strain SWE1, stronger effect = lower value 0.981 | locus YKL160W, strain elf1, stronger effect = lower value 0.969 | locus YKR026C, strain gcn3, stronger effect = lower value 0.979 | locus YKR091W, strain srl3, stronger effect = lower value 0.976 | locus YLL001W, strain dnm1, stronger effect = lower value 0.941 | locus YLL026W, stronger effect = lower value 0.974 | locus YLL041C, strain sdh2, stronger effect = lower value 0.968 | locus YLR027C, strain aat2, stronger effect = lower value 0.961 | locus YLR221C, strain rsa3, stronger effect = lower value 0.93 | locus YLR258W, strain gsy2, stronger effect = lower value 0.991 | locus YLR262C, strain YPT6 (second series), stronger effect = lower value 0.976 | locus YLR320W, strain mms22, stronger effect = lower value 0.95 | locus YLR342W, strain FKS1, stronger effect = lower value 0.971 | locus YLR357W, strain rsc2, stronger effect = lower value 0.975 | locus YLR370C, strain arc18, stronger effect = lower value 0.954 | locus YLR384C, strain iki3, stronger effect = lower value 0.954 | locus YML120C, strain ndi1, stronger effect = lower value 0.944 | locus YMR058W, strain fet3, stronger effect = lower value 0.953 | locus YMR125W, strain sto1, stronger effect = lower value 0.979 | locus YMR129W, stronger effect = lower value 0.998 | locus YMR205C, strain PFK2, stronger effect = lower value 0.949 | locus YMR231W, strain pep5, stronger effect = lower value 0.984 | locus YNL071W, strain lat1, stronger effect = lower value 0.981 | locus YNL209W, strain ssb2, stronger effect = lower value 0.981 | locus YNL248C, strain rpa49, stronger effect = lower value 0.957 | locus YNL322C, strain KRE1 (second series), stronger effect = lower value 0.941 | locus YNR049C, strain mso1, stronger effect = lower value 0.959 | locus YOR001W, strain rrp6, stronger effect = lower value 0.982 | locus YOR070C, strain gyp1, stronger effect = lower value 0.981 | locus YOR080W, strain dia2, stronger effect = lower value 0.961 | locus YOR083W, strain WHI5, stronger effect = lower value 0.965 | locus YOR106W, strain vam3, stronger effect = lower value 0.926 | locus YOR265W, strain rbl2, stronger effect = lower value 0.98 | locus YOR270C, strain vph1, stronger effect = lower value 0.973 | locus YOR290C, strain snf2, stronger effect = lower value 0.917 | locus YPL051W, strain arl3, stronger effect = lower value 0.97 | locus YPL078C, strain atp4, stronger effect = lower value 0.966 | locus YPL106C, strain sse1, stronger effect = lower value 0.977 | locus YPL240C, strain hsp82, stronger effect = lower value 0.982
active: [1] 0.842 | [2] 0.799 | [3] 0.812 | [4] 0.82 | [5] 0.642 | [6] 0.773 | [7] 0.792 | [8] 0.773

NC(COCc1ccccc1)C(=O)O (stereo not given)
inactive: [1] 1.01 | [2] 1 | [3] 0.995 | [4] 0.891 | [5] 1.01 | [6] 0.904 | [7] 1.01 | [8] 0.999
